The record followed here is PubChem BioAssay.

Experiment [1] has as its system Plasmodium falciparum Sir2 (PF13_0152, Sir2A). The experiment can be described thus: pfSir2 binders on small-molecule microarrays, primary screen, biochemical, small-molecule microarray, 635 nm fluorescence (AID 1098).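 Further: score merges spot fluorescence intensity with its signal-to-noise ratio.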 As to conditions: small-molecule microarray binding, fluorescence 635 nm; higher = more signal.
Experiment [2] is described as follows: small-molecule microarray binders of probe aDKK1, primary screen, biochemical, biotinylated probe, 635/667 nm fluorescence (AID 1099).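 Further: score merges 667nm spot fluorescence with signal to noise across triplicate slides; reference of the scale not given here.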 The conditions noted are these: higher = more signal.
Experiment [3] is described as follows: small-molecule microarray binders of probe aCHRDL2, primary screen, biochemical, biotinylated probe, 635/667 nm fluorescence (AID 1100). As to conditions: higher = more signal.
The nature of experiment [4]: splicing luciferase reporter signal modulators, primary screen, spliceosome inhibition project, cell-based, HEK293, splice +/- reporter (AID 1101).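 Further: HEK293 cells carrying a splicing-competent luciferase reporter gene; test concentration not given here.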 The conditions noted are these: luminescence, 24 h, higher = more signal, called active from +8 up or from −8 down.
Experiment [5] has as its target Fibroblast growth factor 10 (Homo sapiens) (UniProt O15520). The experiment can be described thus: FGF10 binders on small-molecule microarrays, primary screen, biochemical, small-molecule microarray, 635 nm fluorescence (AID 1102). The conditions noted are these: FGF10 binding, fluorescence 635 nm, higher = more signal.
Experiment [6] concerns glycogen synthase kinase-3 (GSK3A per assay name; protocol says GSK3B). The experiment in a line: GSK3 binders on small-molecule microarrays, primary screen, biochemical, small-molecule microarray, 635 nm fluorescence, GSK3A (AID 1103). Further: the record names both GSK3A and GSK3B. As to conditions: small-molecule microarray binding, fluorescence 635 nm; higher = more signal.
Experiment [7] addresses Epidermal growth factor receptor (Homo sapiens) (UniProt P00533). The experiment in a line: EGFR binders on small-molecule microarrays, primary screen, biochemical, small-molecule microarray, 635 nm fluorescence (AID 1104).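 Further: score merges 667 nm emission intensity with spot signal to noise over triplicate slides.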 The conditions noted are these: EGFR binding, higher = more signal.
For experiment [8], the target named is Follistatin-related protein 3 (Homo sapiens) (UniProt O95633). The experiment can be described thus: FSTL3 binders on small-molecule microarrays, primary screen, biochemical, small-molecule microarray, 635 nm fluorescence (AID 1105).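 Further: score merges emission near 667 nm and signal to noise per printed spot across three slides.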 The conditions noted are these: FSTL3 binding, higher = more signal.
Experiment [9] addresses Dickkopf-related protein 1 (Homo sapiens) (UniProt O94907). The experiment in a line: DKK1 binders on small-molecule microarrays, primary screen, biochemical, small-molecule microarray, 635 nm fluorescence scan (AID 1106).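 Further: score merges emission near 667 nm with signal to noise over three replicate slides.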 As to conditions: DKK1 binding, higher = more signal.
Experiment [10] concerns Inhibin beta A chain (activin A). The experiment can be described thus: INHBA (activin A) binders on microarrays, primary screen, biochemical, small-molecule microarray, 635 nm fluorescence scan (AID 1107).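 Further: mouse activin A protein probed at 4.33 µg/mL on printed slides; score merges bound-protein fluorescence near 667 nm with spot signal-to-noise.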 The conditions noted are these: small-molecule microarray binding, higher = more signal.

Activity calls are given as the source filed them.

Chain of Follistatin-related protein 3 (Homo sapiens) (O95633 whole entry, looked up): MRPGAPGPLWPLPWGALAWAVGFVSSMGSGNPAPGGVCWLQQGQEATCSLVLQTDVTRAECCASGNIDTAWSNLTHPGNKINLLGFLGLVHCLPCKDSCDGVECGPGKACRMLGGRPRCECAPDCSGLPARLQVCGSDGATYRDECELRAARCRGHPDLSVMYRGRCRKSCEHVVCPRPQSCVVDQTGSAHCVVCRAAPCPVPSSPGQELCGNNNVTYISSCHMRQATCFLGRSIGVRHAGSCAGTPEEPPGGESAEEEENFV
Chain of Dickkopf-related protein 1 (Homo sapiens) (O94907 whole entry, looked up): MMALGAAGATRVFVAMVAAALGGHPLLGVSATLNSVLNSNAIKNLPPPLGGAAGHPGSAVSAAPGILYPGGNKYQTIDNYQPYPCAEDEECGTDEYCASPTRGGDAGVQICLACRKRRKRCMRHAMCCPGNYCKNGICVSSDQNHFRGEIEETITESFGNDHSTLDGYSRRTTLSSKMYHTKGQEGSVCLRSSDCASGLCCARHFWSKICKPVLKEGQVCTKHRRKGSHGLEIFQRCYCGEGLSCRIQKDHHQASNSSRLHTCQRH
Chain of Epidermal growth factor receptor (Homo sapiens) (P00533 whole entry, looked up): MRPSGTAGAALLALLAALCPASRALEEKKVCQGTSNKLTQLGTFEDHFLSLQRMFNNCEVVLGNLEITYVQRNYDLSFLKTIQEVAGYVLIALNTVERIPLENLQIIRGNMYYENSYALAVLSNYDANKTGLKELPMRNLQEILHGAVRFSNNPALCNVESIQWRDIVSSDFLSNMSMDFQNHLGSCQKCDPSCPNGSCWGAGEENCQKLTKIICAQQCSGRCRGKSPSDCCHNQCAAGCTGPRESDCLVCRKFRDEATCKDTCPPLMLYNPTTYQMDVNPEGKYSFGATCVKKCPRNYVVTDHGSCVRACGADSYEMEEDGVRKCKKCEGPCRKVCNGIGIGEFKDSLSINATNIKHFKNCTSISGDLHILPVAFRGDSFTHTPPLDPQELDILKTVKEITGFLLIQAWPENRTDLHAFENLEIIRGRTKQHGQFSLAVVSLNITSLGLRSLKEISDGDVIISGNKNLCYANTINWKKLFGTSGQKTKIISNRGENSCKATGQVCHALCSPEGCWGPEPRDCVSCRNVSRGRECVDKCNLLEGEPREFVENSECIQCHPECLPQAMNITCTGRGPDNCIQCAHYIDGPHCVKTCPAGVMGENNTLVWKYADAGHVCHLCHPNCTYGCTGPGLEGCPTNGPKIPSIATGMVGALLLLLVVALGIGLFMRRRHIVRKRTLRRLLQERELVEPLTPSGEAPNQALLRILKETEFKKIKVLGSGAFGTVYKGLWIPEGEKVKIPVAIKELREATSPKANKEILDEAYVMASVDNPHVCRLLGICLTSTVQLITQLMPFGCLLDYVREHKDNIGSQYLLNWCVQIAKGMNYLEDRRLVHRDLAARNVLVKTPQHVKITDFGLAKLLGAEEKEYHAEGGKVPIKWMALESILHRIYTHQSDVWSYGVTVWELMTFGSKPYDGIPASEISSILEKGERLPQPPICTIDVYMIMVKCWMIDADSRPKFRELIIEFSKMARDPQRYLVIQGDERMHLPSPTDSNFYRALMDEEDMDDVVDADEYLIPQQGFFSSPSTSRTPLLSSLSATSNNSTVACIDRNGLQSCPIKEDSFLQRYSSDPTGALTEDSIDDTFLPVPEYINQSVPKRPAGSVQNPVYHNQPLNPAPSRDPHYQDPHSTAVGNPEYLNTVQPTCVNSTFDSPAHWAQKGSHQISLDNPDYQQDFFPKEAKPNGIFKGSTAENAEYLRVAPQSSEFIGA
Chain of Fibroblast growth factor 10 (Homo sapiens) (O15520 whole entry, looked up): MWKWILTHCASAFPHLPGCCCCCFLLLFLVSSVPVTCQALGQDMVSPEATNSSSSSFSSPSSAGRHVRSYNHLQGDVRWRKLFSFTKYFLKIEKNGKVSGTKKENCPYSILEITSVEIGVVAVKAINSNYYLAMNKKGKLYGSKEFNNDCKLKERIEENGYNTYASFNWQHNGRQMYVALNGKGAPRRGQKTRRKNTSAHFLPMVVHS

Take `COC(=O)[C@@]1(Cc2ccc(OC)cc2)[C@H]2c3cc(C(=O)N(C)C)n(CCF)c3C[C@H]2CN1C(=O)c1ccccc1`: the composite z-score in experiment [1] turned out to be 1.17; in experiment [2], 1.23; in experiment [3], 0.923; in experiment [5], 0.601; in [6] it was 1.14; in [7] it was 0.185. The composite z-score in experiment [8] is 1.03; in experiment [9] it was -0.123; in [10], 0.854. In [4], the z-score is -0.674 (inactive).
Turning to `CN(C)CCCCCCNC(=O)[C@@H]1C[C@@H]2C(=O)NCC(=O)N2[C@@H]1c1ccc(O)cc1`, the composite z-score in [1] was 1.25; in [2], -0.0528; in experiment [3], -0.29; in experiment [5], 1.4; in [6] it was 1.36; in experiment [7], 0.59. Further, the composite z-score in [8] was 1.46; in [9], 1.19; in experiment [10], 0.678. Besides, the z-score in experiment [4] was -0.326 (inactive).
With `CN(C)CCCCNC(=O)[C@H]1C[C@H]2C(=O)N[C@@H](CCCC[N+](C)(C)C)C(=O)N2[C@H]1c1cccc(OCCO)c1`, the composite z-score was 1.57 in experiment [1]; -0.124 in experiment [2]; 0.15 in experiment [3]; 0.217 in experiment [5]; 0.571 in experiment [6]; 0.126 in experiment [7]. Moreover, the composite z-score came out at 0.738 in [8], 0.797 in experiment [9] and 0.877 in experiment [10]. Also, in experiment [4], the z-score is -0.698 (inactive).
In the case of `COc1ccc([Si](C)(C)[C@H]2[C@H](CC(=O)N3CCC[C@H]3CO)O[C@@]3(C(=O)N(Cc4ccc(N5C(=O)c6cccc7cccc5c67)cc4)c4ccccc43)[C@@H]2C)cc1`, the composite z-score in [1] was found to be 1.4; in experiment [2] it was 0.184; in experiment [3], 0.0075; in [5] it was 0.651; in [6] it was 1.2; in experiment [7], 0.6. The composite z-score came to 1.35 in experiment [8], 0.736 in experiment [9] and 0.4 in experiment [10]. Also, the z-score in [4] was -1.17 (inactive).
On to `C#CCOC(=O)N[C@H](C=CCCCC)c1ccccc1`, for which the composite z-score is -0.257 in experiment [1]; 0.326 in [2]; 0.942 in experiment [3]; 0.605 in experiment [5]; 0.35 in experiment [6]; 0.241 in [7]. Further, the values for the composite z-score in experiment [8], in experiment [9] and in experiment [10] were -0.484, -0.352 and 0.983, respectively. Besides, in experiment [4], the z-score was -0.341 (inactive).
Turning to `Cc1cc(C)c(C(O)C2C=CC3C(=O)N(c4ccccc4)C(=O)C3N2Nc2ccccc2)c(C)c1` (stereo not given), the composite z-score is 1.52 in [1]; 1.17 in [2]; 0.849 in [3]; 0.964 in experiment [5]; 1.2 in [6]; 0.403 in experiment [7]. For the same compound, the composite z-score in experiment [8] was 0.939; in [9], -0.167; in experiment [10] it was 0.242. In [4], the z-score is -0.62 (inactive).
For `COCCOC(=O)N1C(=O)[C@@]2(c3cc(C#Cc4ccc(OC)cc4)ccc31)[C@H](c1ccc(OCCO)cc1)N1[C@H](c3ccccc3)[C@H](c3ccccc3)OC(=O)[C@H]1[C@@H]2C(N)=O`, the composite z-score in [1] was 1.27; in experiment [2] it was 0.654; in experiment [3], 0.608; in experiment [5], 1.25; in experiment [6] it was 1.32; in experiment [7], 0.711. The composite z-score in experiment [8] was found to be 1.43; in experiment [9] it was 0.853; in experiment [10], 0.48. The z-score in experiment [4] was -0.372 (inactive).
In the case of `COCCOC(=O)N1C(=O)[C@@]2(c3cc(C#Cc4ccc(OC)cc4)ccc31)[C@H](C(N)=O)[C@H]1C(=O)O[C@H](c3ccccc3)[C@H](c3ccccc3)N1[C@@H]2c1ccc(OCCO)cc1`, the composite z-score in [1] was 1.43; in [2] it was -0.178; in experiment [3], -0.13; in [5] it was 1.42; in [6] it was 1.33; in experiment [7] it was 0.769. Moreover, the composite z-score in [8] is 1.34; in [9], 0.631; in experiment [10], 0.343. The z-score in experiment [4] was -0.853 (inactive).
As for `COCCCNC(=O)[C@@]1(Cc2ccccc2)COC(c2ccc(OCCCO)cc2)=N1`, the composite z-score is 1.7 in experiment [1]; 0.583 in experiment [2]; 1.11 in [3]; 0.505 in [5]; 0.384 in [6]; -0.715 in experiment [7]. Also, the composite z-score in experiment [8] was -0.776; in experiment [9], -0.688; in experiment [10], 0.065. Further, the z-score in experiment [4] is -0.37 (inactive).
Consider `COC(=O)[C@@]1(Cc2ccc(F)cc2)[C@H]2c3cc(C(=O)N(C)C)n(Cc4ccc(C)c(F)c4F)c3C[C@H]2CN1C(=O)c1ccccc1`, for which the composite z-score in [1] is 0.0477; in [2], 0.871; in experiment [3], 1.03; in experiment [5], 0.158; in experiment [6], -0.224; in experiment [7] it was 0.558. Further, the composite z-score is -0.0326 in experiment [8], -0.693 in experiment [9] and 1.39 in [10]. The z-score in experiment [4] was -0.509 (inactive).
On to `O=C1NC(=O)C2C1C=CC(C(O)c1ccc(-c3ccccc3)s1)N2Nc1ccccn1` (stereo not given), for which the composite z-score in experiment [1] is 0.115; in experiment [2], 1.09; in [3] it was 1.25; in experiment [5], 0.475; in experiment [6], -0.316; in [7], 0.559. For the same compound, the composite z-score was determined as 0.561 in [8], 0.664 in experiment [9] and 1.18 in experiment [10]. For the same compound, in experiment [4], the z-score is 1.56 (inactive).
Consider `CC(C)CN1C(=O)[C@@]2(Cc3ccccc31)c1ccccc1C(=O)N(Cc1ccccc1)[C@H]2c1ccc(CO)cc1`, for which the composite z-score is -0.743 in [1]; 0.236 in experiment [2]; 0.514 in experiment [3]; -0.701 in experiment [5]; -0.776 in experiment [6]; -0.636 in experiment [7]. The composite z-score in experiment [8] was 0.554; in experiment [9] it was -0.952; in experiment [10], -0.298. In addition, the z-score in experiment [4] is -0.489 (inactive).
With `COc1cc2c(cc1OC)CN(C(=O)[C@@H]1[C@H]3C(=O)O[C@H](c4ccccc4)[C@H](c4ccccc4)N3[C@H](c3ccc(OCCO)cc3)[C@@]13C(=O)Nc1ccc(C#CCCO)cc13)CC2`, the composite z-score in [1] was 1.18; in experiment [2], -0.0226; in experiment [3], 0.772; in experiment [5] it was 1.28; in [6], 1.27; in [7], 0.714. Besides, the composite z-score in experiment [8] worked out at 1.23; in experiment [9] it was 0.646; in experiment [10], 0.638. In experiment [4], the z-score is -0.921 (inactive).
Regarding `CCN(CC)c1ccc(N2CC=CC34O[C@@H]5/C=C\CCCOC(=O)C5[C@H]3C(=O)N(CCCCCO)[C@@H]4C2=O)cc1` (stereo not given in full), the composite z-score in experiment [1] is 0.643; in experiment [2], 0.123; in experiment [3], 0.397; in experiment [5] it was -1.47; in experiment [6], -1.4; in experiment [7], -0.983. Further, the composite z-score in experiment [8] was -1.42; in experiment [9], -1.01; in experiment [10], -0.399. For the same compound, in experiment [4], the z-score is 0.643 (inactive).
On to `CC(C)N1C(=O)c2ccccc2[C@](C)(C(=O)O)[C@@H]1c1ccc(CO)cc1`, for which the composite z-score was 0.738 in [1]; 0.326 in [2]; 0.855 in experiment [3]; -0.756 in [5]; -1.23 in [6]; -1.35 in experiment [7]. Moreover, the composite z-score in experiment [8] is -0.638; in experiment [9], -1.06; in experiment [10], 0.532. For the same compound, the z-score in [4] is 0.591 (inactive).
